# Pf Dd2 inh – qHTS Primary assay for Inhibitors of Plasmodium falciparum Dd2 growth in vitro | Potency, µM (top dose mostly 28.9 µM), for the others: top-dose activity, negative = inhibition, hits mostly inhibitors | P. falciparum Dd2 growth, SYBR Green, 72 h | AID 1347417, 2020 | hit rate 4.3% among 120,000; active = well fitted inhibition curve with a large enough effect;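 note: plate controls were DMSO vehicle for no effect and reference drug for full effect; nearly all actives have a fitted effect of over 65% in size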
#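 Readout: SYBR Green fluorescence, 485 nm excitation, 535 nm emission, after ~16 h lysis at 37C. Before that, Dd2-infected red cells (2.5% hematocrit) grew 72 h with compound, 29 uM top final concentration.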
# * = called active by the depositor; i = inactive; [ ] = dose if it differs, or a comment. This excerpt belongs to a sample that is enriched for hits. Potency is the fitted concentration of half-maximal effect.
SMILES,Pf Dd2 inh
CN1CCC(C(=O)N2Cc3ccccc3CC3(CCN(Cc4ccc(O)cc4)C3)C2)CC1 (stereo not drawn),0%
COc1cccc(CN2CCC3(CC2)CC(O)CCO3)c1OC (stereo not drawn),-13%
Cc1ccccc1OCC(=O)Nc1ccc(-c2nc3ccccc3o2)cc1,i
CCOc1ccc(NC(=O)CC2Nc3cccc4cccc(c34)NC2=O)cc1 (stereo not drawn),8%
COc1ccc(C2CCC(=O)N2Cc2ccc3c(c2)OCO3)cc1 (stereo not drawn),6%
CCN(Cc1cc(C)[nH]n1)CC1CCCN(CCc2cccc(OC)c2)C1 (stereo not drawn),-17%
COc1cc(CNC(=O)c2ccc3c(c2)N(C(=O)c2ccc(F)cc2)CC3)cc(OC)c1,-16%
CCOC(=O)C[C@@H]1C[C@@H](C(C)C)[C@H](CNC(=O)c2ccncc2)C=C1C,i
N#Cc1ccc(CN2CCn3c(nn(-c4ccc(C(F)(F)F)cc4)c3=O)C2)cc1,-20%
CCOc1ccccc1NC(=O)C[C@H]1NC(=O)c2ccccc2NC1=O,-8%
Cc1ncncc1C(=O)N1CCCC(c2nnc(Cn3cccn3)n2C)C1 (stereo not drawn),6%
Cn1c(Cn2ccnc2)nnc1C1CCCN(C(=O)c2sccc2N)C1 (stereo not drawn),-2%
CN1CCCN(C(=O)C2CCOCC2)c2ccccc21,16%
Cc1ccc2c(c1)c(=O)c(C(=O)c1ccc3c(c1)OCO3)cn2Cc1ccc(Cl)cc1,13µM*
COc1ccc(C(=O)N2CCC3(CC2)OCC(C(=O)NC2CC2)N3C(=O)c2ccc(F)cc2)cc1 (stereo not drawn),-28%
NC(=O)[C@@H]1CN(C(=O)CCc2ccccc2)C[C@H]1COc1ccccc1,-16%
CS(=O)(=O)N1CCCN(C(=O)Cc2ccccc2)CCNC(=O)CC1c1ccccc1 (stereo not drawn),-3%
CCOC(=O)C1CCN(c2cc3c(cc2NC(=O)c2ccccc2Cl)n(C)c(=O)n3C)CC1,11µM*
COc1ccc(CN(C(=O)Nc2cccc(OC)c2)C2CCN(C(C)=O)CC2)cc1,-5%
CC1(CNc2ccccc2)COc2ccc(C(=O)NCCOc3ccccc3)cc2N1 (stereo not drawn),-20%[44.1 µM]
CCc1nc(NC2CCCC2)ncc1C(=O)O,29%
O=C1NCc2ccccc2CC12CCCN(Cc1ccncc1)C2 (stereo not drawn),-21%
CC1CCCN(c2ncnc3c2CN(c2ccc(Cl)cc2)C(=O)CN3C)C1 (stereo not drawn),10µM*
O=C1N(CCc2ccccc2)CCOC12CCN(Cc1ccc3cn[nH]c3c1)CC2,-19%[44.1 µM]
O=C(NCc1cccnc1)C1CCN(Cc2cc3ccccc3n2Cc2ccccc2)CC1,11µM*
SMILES,Pf Dd2 inh
COc1cccc(NC(=O)C2CCCN(Cc3cccnc3)CCC(=O)NCC2)c1 (stereo not drawn),-20%
CS(=O)(=O)N1CCC(C2CCN(C(=O)c3ccc(=O)[nH]c3)C2)CC1 (stereo not drawn),2%
c1ccc(-c2cc(CC3(NCc4ccc5c(c4)OCO5)COC3)no2)nc1,i
Cc1ccc(C(=O)Nc2cccc(C(=O)O)c2)cc1S(=O)(=O)N1CCCC1,-14%
CCOC(=O)c1c(NC(=O)CS(=O)(=O)c2ccc(C)cc2)sc2c1CCC(C)C2 (stereo not drawn),42%
O=C(c1ccc(=O)[nH]c1)N1CC[C@@H]2[C@@H](CCC(=O)N2CCc2cnc[nH]2)C1,-1%
COc1cc(CNC(=O)c2nc3nc(-c4ccccc4)c(Cl)cc3n2C)cc(OC)c1,8.9µM*
O=C(c1ccccc1N1CCOCC1)N1CCCn2nc(CO)cc2C1,-4%
O=C(Nc1ccc(-c2nnc3n2CCCC3)cc1)c1ccc2ccccc2n1,1µM*
Cc1cc(=O)n(CC(=O)Nc2cc(Cl)ccc2C)c(N2CCC(C)CC2)n1,i
Cc1cc(F)ccc1NC(=O)CCSc1nc(-c2ccco2)cc(C(F)(F)F)n1,8.9µM*
CCCCn1cc(S(=O)(=O)c2ccc(F)cc2)c(=O)c2ccccc21,18%
CC(C)(C)OC(=O)NC[C@H]1OC[C@@H](N)[C@@H]1O,-7%[44.1 µM]
CN(C)C(=O)N1CCc2nc(C3CC3)nc(-c3ccc(Cl)cc3)c2C1,i
COC(=O)C1CCCN1C(=O)c1c(C)oc2c1CN(Cc1ccc(C)cc1)CC2 (stereo not drawn),-27%
CC(=O)c1sccc1-c1cc(NCc2ccccn2)nc2[nH]ccc12,-28%
CC(C)(C)c1ccc(CN2CC3(COCC2=O)CN(c2ccccc2)C3)cc1,-2%[44.1 µM]
CCNC(=O)[C@@H]1CCCN1[C@@H](C(=O)NC)c1cccc(O)c1,12%[44.1 µM]
Cc1nc2c(c(C)nn2-c2ccccc2)c(C)c1CCC(=O)NCCc1ccccc1,-23%
Fc1ccc(C2Cn3nnc(-c4nc(-c5ccc(Cl)cc5)no4)c3CO2)cc1 (stereo not drawn),i
CC(NC(=O)c1noc(-c2ccc3c(c2)OCO3)n1)c1ccc(F)cc1 (stereo not drawn),79%
Cc1nc2c(c(-c3ccc(O)cc3)n1)CN(C(=O)c1ccccc1)CC2,i
COc1ccccc1N1CCN(C(=O)c2cc3ccc4ccc(C)[nH]c4c3n2)CC1,13µM*
Cc1cccc(CCNC(=O)c2cc3c(=O)[nH]c4ccc(C)cc4c3s2)c1,-17%
COc1cccc(OC)c1-c1c(-c2ccccc2)ncn1CCCSC,10µM*
SMILES,Pf Dd2 inh
COCc1ccc2c(c1)c(OC(C)(C)C(=O)NCCN1CCOCC1)nn2Cc1ccccc1,i
CC(C)CNC(=O)N1CCn2nnc(CCC(=O)N3CCOCC3)c2C1,4%
Cc1ccc(C)c(NC(=O)N2CC=C(c3c[nH]c4ccccc34)CC2)c1,4µM*
CC(C)(C)c1ccc(-c2cc(C[C@H]3CNCC[C@H]3CC(=O)NCc3ccc(F)cc3)no2)cc1,-3%
Cc1ccc(Nc2c3c(nc4ccccc24)CCC3)cc1F,i
COCCNc1cc(N2CCN(C3CCCCC3)CC2)c2noc3c2c1C(=O)c1ccccc1-3,0.89µM*
CC(CCc1ccccc1)NC(=O)CC(c1cccc2c1OCO2)c1c[nH]c2ccccc12 (stereo not drawn),-15%
CCOc1ccccc1NC(=O)c1c(NC(=O)c2ccccc2C)sc2c1CCC(C)C2 (stereo not drawn),i
COc1ccc(C2Cn3nnc(-c4nc(C)no4)c3CO2)cc1 (stereo not drawn),i
CC(C)c1ccccc1Oc1c(C(F)(F)F)oc2c(CN3CCN(C)CC3)c(O)ccc2c1=O,0.32µM*
COc1ccc(-n2nc(C3CCN(Cc4cccn4C)CC3)[nH]c2=O)cc1,13µM*
CC(C)Oc1ccccc1CN1CCC([C@@H]2CNC[C@H]2CO)CC1,-1%
CC1=C[C@@H](CNC(=O)c2ccccc2)[C@H](C(C)C)C[C@H]1CC(=O)N1CCCC1,11µM*
Cc1cc(C)c(NC(=O)Cn2c(=O)n(CC(=O)NCCc3ccccc3)c(=O)c3ccccc32)c(C)c1,15%
COc1ccc(CCNC(=O)c2cc3c(N4CCCC4)nc(C)cn3n2)cc1OC,i
Cc1noc(C)c1-c1cnc(Nc2cc(F)cc(N3CCOCC3)c2)c2c1CCO2,-6%[44.1 µM]
CC(=O)NC[C@@H]1C=C(C)[C@H](CC(=O)N2CCN(C(C)=O)CC2)C[C@H]1C(C)C,-12%[44.1 µM]
O=C1CCC(CCC(=O)N2CCCC2c2ccc(F)cc2)(Cc2cccc3ccccc23)N1 (stereo not drawn),-13%
